Shown are actives, neighbours in structure and some others; about 12% of the full set was active somewhere.
USP30 block: inhibitors of human USP30 deubiquitinase | purified USP30, Ub-rhodamine cleavage fluorescence | inhibition, % at 25 µM | 47,000 tested, 5.3% active | AID 1645860
USP28 block: human USP28 deubiquitinase inhibition | inhibition, % at 25 µM | purified USP28, Ub-rhodamine cleavage fluorescence, 30 min | 47,000 tested, 3% active
Target sequence (Q96RU2 whole entry, looked up): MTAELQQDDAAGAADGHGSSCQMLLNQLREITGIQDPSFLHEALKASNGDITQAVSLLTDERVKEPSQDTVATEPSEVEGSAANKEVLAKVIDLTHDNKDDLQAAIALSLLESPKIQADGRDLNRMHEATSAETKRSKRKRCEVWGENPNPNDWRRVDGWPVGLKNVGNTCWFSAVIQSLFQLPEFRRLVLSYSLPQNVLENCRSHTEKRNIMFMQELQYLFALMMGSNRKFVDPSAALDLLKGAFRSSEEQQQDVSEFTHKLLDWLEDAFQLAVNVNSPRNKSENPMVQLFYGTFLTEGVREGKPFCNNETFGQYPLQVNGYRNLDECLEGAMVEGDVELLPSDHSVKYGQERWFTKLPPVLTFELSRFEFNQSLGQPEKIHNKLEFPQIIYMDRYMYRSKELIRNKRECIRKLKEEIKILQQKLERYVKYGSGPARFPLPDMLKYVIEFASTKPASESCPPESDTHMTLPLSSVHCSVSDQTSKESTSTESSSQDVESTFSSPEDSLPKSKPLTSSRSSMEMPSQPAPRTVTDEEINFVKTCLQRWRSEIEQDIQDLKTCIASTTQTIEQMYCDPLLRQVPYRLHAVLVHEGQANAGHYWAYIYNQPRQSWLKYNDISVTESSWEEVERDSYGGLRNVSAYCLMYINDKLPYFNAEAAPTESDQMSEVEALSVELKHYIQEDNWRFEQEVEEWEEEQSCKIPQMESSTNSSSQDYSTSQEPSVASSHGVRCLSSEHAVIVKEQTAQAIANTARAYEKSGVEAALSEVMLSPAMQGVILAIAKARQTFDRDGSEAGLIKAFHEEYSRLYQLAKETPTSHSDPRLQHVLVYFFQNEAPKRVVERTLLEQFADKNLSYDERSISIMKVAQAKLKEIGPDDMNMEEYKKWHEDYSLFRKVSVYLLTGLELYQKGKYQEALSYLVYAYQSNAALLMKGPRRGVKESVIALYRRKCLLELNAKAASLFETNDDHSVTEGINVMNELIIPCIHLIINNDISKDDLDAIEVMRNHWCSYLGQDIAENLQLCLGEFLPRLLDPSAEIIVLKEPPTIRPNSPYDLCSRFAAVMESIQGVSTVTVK
OTUD3 block: inhibitors of human OTUD3 deubiquitinase | Q5T2D3 | purified OTUD3, Ub-rhodamine fluorescence, 2 h | inhibition, % at 25 µM | 47,000 tested, 0.7% active
USP17 block: human USP17-like deubiquitinase inhibition | purified USP17, Ub-rhodamine cleavage fluorescence, 3 h | 47,000 tested, 6.5% active | AID 1645855 | inhibition, % at 50 µM
* = called active by the depositor; . = no result given. Rule as the data show it: active = inhibition above about 30%; inactive = the rest.

SMILES	USP30 block	USP28 block	OTUD3 block	USP17 block
Cc1cc(=O)oc2cc(NC(=O)c3ccccc3C(=O)O)ccc12	.	.	0.6	8.9
Cc1ccccc1CNC(=O)CCn1cnc2ccccc2c1=O	-11.1	13.5	3.1	-31.8
Cc1nc(C2CN(Cc3ccnn3C(C)C)CCO2)cc(=O)[nH]1 (stereo unspecified)	4.3	7.0	11.3	6.2
O=c1c2ccccc2nc(CSc2nc3ccc4[nH]snc4c3n2)n1-c1ccccc1	37.5*	51.0*	22.8	51.4*
CCOC(=O)c1c(-c2ccccc2Cl)csc1NC(=O)CNc1cccc(O)c1	-39.4	39.0*	-3.9	31.6*
O=C(Nc1nc2ccccc2s1)c1ccc2c(c1)C(=O)N(Cc1cccnc1)C2=O	24.0	-3.3	0.6	58.4*
Cc1nc(C)c2c(n1)CCN(Cc1cnn(C)c1)CC2	4.2	0.0	-1.0	-1.4
CC(C)Cn1c(N2CCNCC2)nc2c1c(=O)[nH]c(=O)n2C	46.7*	14.0	14.4	10.1
CCn1cc(C(=O)NCCc2ccccc2)c(=O)c2ccc(C)nc21	-121.1	-30.6	-12.0	-43.9
COCCCNC(=O)C1(C)CCC(=O)N1c1ccccc1OC (stereo unspecified)	18.0	0.1	8.3	0.4
Cc1cc(-c2cnc(N3CCSCC3)nc2[C@@H]2CCCO2)on1	32.6*	-0.2	2.8	30.0
O=[N+]([O-])c1ccc2c(c1)nc1n2CCN(Cc2ccco2)C1	41.9*	42.7*	22.3	60.8*
Cc1ccc(NC(=O)CSc2ncnc3c2sc2nc(CC(C)C)c4c(c23)CCC4)cc1	-5.2	2.1	-1.9	2.5
COc1ccc(CNC(=O)C2Cn3ccnc3C3(CCN(C(=O)C4CC4)CC3)O2)cc1 (stereo unspecified)	0.9	-0.3	2.5	-3.0
CC1OC2CC(=O)OC2C2=C1C(=O)c1c(O)cccc1C2=O (stereo unspecified)	-2.9	56.4*	45.0*	93.8*
O=C(Nc1ccc(-c2nnc3n2CCCCC3)cc1)c1cc2ccccc2o1	-1.6	34.7*	-14.7	-2.3
O=C(Nc1ccc(Cl)cc1)c1nc(-n2cnnc2)ccc1Cl	16.9	8.6	14.9	35.8*
Cc1ccc(Cn2c(C(=O)O)c(CNCc3cccc(Cl)c3)c3ccc(C)cc32)cc1	43.2*	32.8*	12.1	12.5
O=C(COC(=O)c1ccc2c(=O)n3c(nc2c1)CCCCC3)NCC1CCCCC1	64.5*	40.9*	9.0	54.9*
CCCCN1CC(C(=O)Nc2ccc(C(=O)Nc3cccc(Br)c3)cc2)CC1=O (stereo unspecified)	-1.6	0.1	-5.7	24.0
CC12CN3CC(C)(CN(C1)C3c1cccc3c1OCO3)C2O (stereo unspecified)	17.7	9.2	12.9	14.4
Cc1ccc(-c2cn(CC(=O)N3CCN(c4ccccn4)CC3)c(=O)o2)cc1	35.5*	20.0	10.7	77.0*
Cc1c(C)n(-c2ccccc2)c2ncn(CC(=O)NC(C)c3ccccc3)c(=O)c12 (stereo unspecified)	74.6*	15.3	45.4*	.
Cc1nc2ncccc2c(=O)n1-c1ccc(NC(=O)c2ccc(F)cc2F)cc1	34.4*	16.2	20.8	15.5
COc1cc(C(=O)OCc2csc(-c3ccccc3)n2)ccc1OCC(=O)Nc1ccc(F)cc1	-65.9	-2.4	36.0*	48.9*
SMILES	USP30 block	USP28 block	OTUD3 block	USP17 block
COc1cc2c(=O)n(CCC(=O)NC3CCCC3)c(=O)n(CC(=O)Nc3cccc(Cl)c3)c2cc1OC	23.8	18.1	24.2	42.3*
Cc1noc(C)c1CCn1ccc2ccn(Cc3cccnc3)c2c1=O	4.1	9.0	13.2	4.7
O=C(c1ccc2nc(-n3cccc3)sc2c1)N1CCC[C@H]1CO	-40.2	-12.9	-5.0	0.2
Cc1cc(NC(=O)c2nnn(-c3ccccc3Cl)c2C)no1	14.0	85.8*	12.1	2.2
Cc1cc(C(=O)C(=O)Nc2cccc(Cl)c2)c(C)n1-c1ccc(F)cc1	1.2	1.5	0.8	-13.3
COc1ccc(NC(=O)CSc2ccc(-c3cccnc3)nn2)cc1OC	-6.8	-16.0	-7.2	-2.0
CN1CC(=O)N(C2CCNC2)Cc2c(NCc3ccc(Cl)cc3)ncnc21 (stereo unspecified)	9.0	31.5*	0.2	-24.5
Cc1cccc(C(=O)Nc2ccc3c(c2)nc(CSc2nccc(C)n2)n3C)c1	25.6	92.8*	0.9	4.8
Cc1ccc(C(CC(=O)Nc2cccc(C)n2)N2Cc3ccccc3C2=O)cc1 (stereo unspecified)	0.4	14.8	11.5	41.4*
COc1ccc(C(CNC(=O)Cn2cnc3ccccc3c2=O)N(C)C)cc1 (stereo unspecified)	13.6	12.4	6.3	16.0
Cc1cc(-c2cnc(NCc3ccc(F)cc3)nc2-c2ccco2)on1	-10.8	17.9	8.0	32.7*
COc1ccccc1NC(=O)COc1ccc(C(=O)Nc2ccc3ccccc3c2)cc1OC	5.8	7.5	9.3	2.9
Cc1cc(C)c(NC(=O)CSc2nnc(Cc3cccc4ccccc34)n2C)c(C)c1	-1.4	5.0	1.6	1.3
Cc1ccc2c(=O)c3c([nH]c2c1C)CCN(CC(=O)NCc1ccccc1)C3	40.1*	18.1	1.3	72.3*
Cc1nc2c(C)cccn2c(=O)c1Cc1nnc(SCC(=O)Nc2ccccc2)n1C	32.7*	-3.7	-5.0	36.4*
O=C(CCCC(=O)c1ccccc1)Nc1ccc(F)cc1Cl	26.8	11.4	10.3	30.3*
CN1CCn2c(-c3cccnc3)cnc2C12CCN(C(=O)c1ccccc1)CC2	3.9	0.0	0.3	1.6
COc1cc(CCNC(=O)Cc2cccc(Br)c2)ccc1OCc1ccccc1	48.5*	23.7	23.9	22.6
O=c1[nH]c(CN2CCCC2c2ccc3c(c2)OCCCO3)nc2ccccc12 (stereo unspecified)	-53.2	-24.3	-28.3	-22.6
Cn1c(=O)n(Cc2ccccc2F)c(=O)c2c1nc1n2CCCN1Cc1ccccc1	40.1*	22.1	11.4	7.0
COc1ccc(-c2c(NC(=O)c3cc(F)cc(F)c3)n[nH]c2C)cc1OC	27.4	12.6	14.0	.
Cc1csc(-c2cc(S(=O)(=O)NCc3ccc4c(c3)OCO4)c(C)n2C)n1	5.6	2.8	-8.1	10.6
O=C(CN1CCN(CCCc2c[nH]c3ccc(F)cc23)CC1)N(c1ccccc1)C1CCCCC1	16.0	-1.7	-2.1	-13.1
Cc1ccc(Oc2nc(-c3cccnc3)nc3ccccc23)cn1	-14.3	-5.6	-7.1	6.1
O=C(CCC(=O)c1ccc(F)cc1)Nc1ccccc1F	-3.1	2.0	-3.8	-8.8
N#Cc1ccc(Sc2ccccc2)c(NC(=O)c2ccc(F)cc2)c1	30.7*	20.4	21.3	18.5
Cc1ccc([N+](=O)[O-])cc1NC(=O)CCN1C(=O)c2ccccc2S1(=O)=O	48.6*	7.4	7.0	30.8*
Cc1nnc(NC(=O)C(=O)c2cc(C)n(-c3ccc(Cl)cc3)c2C)s1	-42.2	25.0	7.0	42.8*
COc1cc(Br)c(CC(=O)OCC(=O)c2cc(C)n(-c3ccc(Cl)cc3)c2C)cc1OC	-58.9	-9.8	-10.9	-27.8
O=C(Cn1cnc(-c2noc(-c3ccc(F)cc3)n2)c1)NC1CCCCC1	28.7	10.9	5.2	26.0

Bioassay records (PubChem BioAssay)
